Measured values as given in PubChem BioAssay.
Several values for one entry are separate records, joined by “and”; a condition that tells them apart may be missing. Identical values can stand only once. For some of these results: Results with a measured potency or affinity are listed apart. Activity calls are given as the source filed them. Unless noted, how the calls were made is not given here.

Assays:
[1] = blockers of polyQ-driven CASP3 activation – cell-based (AID 1583); details: polyglutamine-induced caspase-3 activation, cell assay; stronger effect = higher value;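 tested at 10 µM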
[2] = yeast 75Q aggregation reduction – 75Q-TubU reporter (AID 1593); details: Yeast 75Q polyglutamine aggregation reporter
[3] = restoration of touch response, mutant HTT neurons – whole organism, C. elegans mechanosensory neurons, N-terminal huntingtin (AID 1599); details: C. elegans polyQ-huntingtin mechanosensory neurons, stronger effect = higher value
[4] = blockers of cytochrome c efflux from mitochondria – biochemical, purified mitochondria (AID 1603); details: stronger effect = lower value;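 further: mouse liver mitochondria challenged with calcium chloride; signal normalized to the plate average as 100%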
[5] = polyglutamine aggregate formation blockers (AID 1604); details: polyglutamine-induced protein aggregation inhibition assay; stronger effect = higher value; tested at 2.5 µM
[6] = glutamate transport activators, MN-1 cells, MN-1 cell line (AID 1612); details: MN-1 motor neuron cells, stronger effect = higher value;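 further: tested at 1 µM final; 0% = mean of DMSO vehicle wells on each plate; positive means more glutamate uptake than control and negative means less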
[7] = 75Q-TubH aggregate inhibition, S. cerevisiae, yeast (AID 1616); details: S. cerevisiae 75Q-TubH polyglutamine aggregation suppression; stronger effect = higher value
[8] = compounds altering viability of human ES cells (AID 493140); details: human embryonic stem cell survival screen; stronger effect = higher value;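 further: cells exposed to compounds for four days before counting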
[9] = signal quenchers or enhancers, Cy5 substrate/SSB – biochemical, NIH Clinical Collection, E. coli SSB, artefact control for HCV NS3 helicase inhibitor project (AID 743268); details: Cy5-oligo bound E. coli SSB, fluorescence interference
[10] = test system: Hepatitis C virus NS3 helicase; test: blockers of NS3h binding to DNA – biochemical, fluorescence polarization, NIH Clinical Collection, primary screen (AID 743270); details: NS3 helicase binding to Cy5-dT15 DNA, stronger effect = higher value, concentration not given here
[11] = biological target: Single-stranded DNA-binding protein (Escherichia coli (strain K12)) (UniProt P0AGE0); test: SSB-ssDNA binding inhibitors – biochemical, fluorescence polarization, NIH Clinical Collection, counter-screen for HCV NS3 helicase inhibitor project (AID 743271; in the data active means inhibition above about 28%); details: E. coli SSB-DNA binding, stronger effect = higher value, concentration not given here
[12] = compounds distorting NS3 helicase fluorescence signal – biochemical, NIH Clinical Collection, artefact control for HCV NS3 helicase inhibitor project (AID 743272); details: fluorescence interference counterscreen, HCV NS3 helicase assay; stronger effect = lower value;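 further: HCV NS3 helicase with a Cy5 labelled single stranded DNA probe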
[13] = modulation of C. elegans fzo-1 (AID 1259413);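 further: fzo-1 mutant C. elegans worms in liquid wells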; details: C. elegans fzo-1 modulator screen, mean read-out; stronger effect = higher value
[14] = galactose survival enhancers in mitochondrial complex I cybrids – cell-based, galactose medium, ATP luminescence, primary screen (AID 1645843;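 active means z-score of at least 1.8 in each of two replicates, scored against plate mean and spread of sample wells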;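 further: positive z means more ATP and so rescue of galactose-driven cybrid death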); details: complex I mutant cybrid cells, 72 h, stronger effect = higher value
F380Y/beta1 = test: BK channel mutant inhibitors and activators – cell-based, U2OS BacMam, thallium flux, beta subunits, selectivity assay, profiling panel (AID 1259406;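 active means thallium flux through the channel raised or lowered by more than 3 SD from vehicle-only wells, actives on both sides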;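 further: initial slope of Thallos dye fluorescence rise after thallium is added; log ratio against the mean of 0.3% DMSO vehicle wells on the same plate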); details: U2OS BacMam BK variants, at 30 µM
F380Y/beta4 = test: as above; details: U2OS BacMam BK variants, at 30 µM
R275C/beta4 = test: as above; details: U2OS BacMam BK variants, at 30 µM
R275C/Slo1WT/beta2 = test: as above; details: U2OS BacMam BK variants, at 30 µM
[15] = P. berghei load reduction in hepatocytes – cell-based, HepG2, luciferase luminescence, HepG2 viability, primary screen (AID 624349; in the data active means parasite load remaining mostly below about 12%, no sharp cut-off; inactive means mostly above about 10%;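 further: 100% = mean of DMSO negative control wells on the same plate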); details: P. berghei liver stage in HepG2, luciferase luminescence, concentration not given here; parasite load remaining: stronger effect = lower value; viability: measured here: HepG2 viability without parasites
[16] = blockers of cellular phospholipid synthesis – cell-based, LOPAC library, screen 4, primary screen (AID 1347384); details: animal cells, phospholipid biosynthesis inhibition screen; at 10 µM

COc1cc(NC(C)CCCN)c2ncccc2c1 (stereo not given)
18.8%: inhibition [1]
0: rescue above control [3]
1.79: score [2]
78.1%: inhibition of aggregation [5]
-1.37%: glutamate uptake change [6]
0.68: cytochrome c release ratio [4]
inactive: survival [8] 5.33 | fluorescence ratio [9] 0.96 | inhibition [10] -5% | inhibition [11] 0.29% | fluorescence ratio [12] 0.86 | mean signal [13] 225 | z-score [14] -1.43 and -2.4 | log fold change Tl+ flux (F380Y/beta1) -0.102 | log fold change Tl+ flux (F380Y/beta4) -0.0853 | log fold change Tl+ flux (R275C/beta4) 0.0128 | log fold change Tl+ flux (R275C/Slo1WT/beta2) -0.0635
1.22: aggregation suppression score [7]

c1ccc2c(CC3=NCCN3)cccc2c1
-1.7: rescue above control [3]
16.4%: inhibition [1]
inactive: survival [8] 12.7 | fluorescence ratio [9] 1.03 | inhibition [10] -3.18% | inhibition [11] -2.76% | fluorescence ratio [12] 1.02 | mean signal [13] 245 | z-score [14] 0.47 and 0.505 | log fold change Tl+ flux (F380Y/beta1) 0.0282 | log fold change Tl+ flux (F380Y/beta4) 0.0394 | log fold change Tl+ flux (R275C/beta4) -0.0196 | log fold change Tl+ flux (R275C/Slo1WT/beta2) -0.0172
1.14: cytochrome c release ratio [4]
79.6%: inhibition of aggregation [5]
1.49: aggregation suppression score [7]
-6.49%: glutamate uptake change [6]
1.41: score [2]

C[C@]12C=CC(=O)C=C1CC[C@@H]1[C@@H]2C(=O)C[C@@]2(C)[C@H]1CC[C@]2(O)C(=O)CO
inactive: survival [8] 15.9 | inhibition [10] -0.45% | inhibition [11] -1.24% | fluorescence ratio [12] 0.95 | z-score [14] 0.315 and 0.45 | log fold change Tl+ flux (F380Y/beta1) 0.00863 | log fold change Tl+ flux (F380Y/beta4) 0.000343 | log fold change Tl+ flux (R275C/beta4) -0.00291 | log fold change Tl+ flux (R275C/Slo1WT/beta2) -0.00226
active: fluorescence ratio [9] 0.107

CC(C)Oc1ccc2c(=O)c(-c3ccccc3)coc2c1
inactive: parasite load remaining [15] 170% | fluorescence ratio [9] 1.05 | inhibition [10] 3.56% | inhibition [11] 5.29% | fluorescence ratio [12] 1.04 | mean signal [13] 191 | z-score [14] -0.74 | log fold change Tl+ flux (F380Y/beta1) -0.0734 | log fold change Tl+ flux (F380Y/beta4) -0.0682 | log fold change Tl+ flux (R275C/beta4) -0.0145 | log fold change Tl+ flux (R275C/Slo1WT/beta2) 0.013
63.7%: viability [15]

CC(=O)OCC[N+](C)(C)C
1.22: aggregation suppression score [7]
inactive: fluorescence ratio [9] 1.03 | inhibition [10] -0.45% | inhibition [11] 0.29% | fluorescence ratio [12] 1.01 | mean signal [13] 251 | z-score [14] 1.64 and 0.235 | log fold change Tl+ flux (F380Y/beta1) 0.000642 | log fold change Tl+ flux (F380Y/beta4) -0.0182 | log fold change Tl+ flux (R275C/beta4) 0.0607 | log fold change Tl+ flux (R275C/Slo1WT/beta2) 0.0039
5.33: rescue above control [3]
-18.6%: glutamate uptake change [6]
1.31: cytochrome c release ratio [4]
1.05: score [2]
74.9%: inhibition of aggregation [5]
26.2%: inhibition [1]

CN(C)CC/C=C1\c2ccccc2COc2ccccc21
inactive: survival [8] 18.8 | parasite load remaining [15] 66.1% and 36% and 100% | fluorescence ratio [9] 0.98 | inhibition [10] -1.36% | inhibition [11] 4.1% | fluorescence ratio [12] 0.9 | mean signal [13] 222 | outcome [16] | z-score [14] -0.51 and -1.11 | log fold change Tl+ flux (F380Y/beta1) 0.078 | log fold change Tl+ flux (F380Y/beta4) 0.0925 | log fold change Tl+ flux (R275C/beta4) 0.0396 | log fold change Tl+ flux (R275C/Slo1WT/beta2) -0.0225
121% and 46.9% and 88.3%: viability [15]

CC(=O)[C@H]1CC[C@H]2[C@@H]3C[C@H](C)C4=CC(=O)CC[C@]4(C)[C@H]3[C@@H](O)C[C@]12C
inactive: survival [8] 6.42 | parasite load remaining [15] 57.6% and 67.9% | fluorescence ratio [9] 0.93 | inhibition [10] -0.45% | inhibition [11] 0.29% | fluorescence ratio [12] 0.99 | mean signal [13] 277 | z-score [14] -0.825 | log fold change Tl+ flux (F380Y/beta1) -0.00433 | log fold change Tl+ flux (F380Y/beta4) -0.0204 | log fold change Tl+ flux (R275C/beta4) -0.0699 | log fold change Tl+ flux (R275C/Slo1WT/beta2) -0.105
84.9% and 91.5%: viability [15]

CC(C)(C)NC[C@H](O)COc1nsnc1N1CCOCC1
97.8% and 98% and 104%: viability [15]
inactive: survival [8] 4.17 | parasite load remaining [15] 64.7% and 81.2% and 46% | fluorescence ratio [9] 0.99 | inhibition [10] 0.45% | inhibition [11] 2.57% | fluorescence ratio [12] 0.98 | mean signal [13] 275 | z-score [14] 0.57 and -0.2 and 0.33 | log fold change Tl+ flux (F380Y/beta1) -0.0365 | log fold change Tl+ flux (F380Y/beta4) 0.0021 | log fold change Tl+ flux (R275C/beta4) -0.0714 | log fold change Tl+ flux (R275C/Slo1WT/beta2) -0.0819
